# Hit rate of the full screen: of about 210,000 compounds, about 730 (0.35%) were called active. Entries that show only a call come without a potency. Roughly 1% stayed inconclusive and do not appear here. Calls come from the whole dose curve; as a rule, active = well fitted inhibition curve with a large enough effect; inconclusive = small, poorly fitted or top-dose-only effect; inactive = no such curve, though single readings can be large or run the other way. Many of the other results were omitted from the sample, so actives are more common in it than they were.
# Assay: qHTS Assay for Identifying the Cell-Membrane Permeable IMPase Inhibitors: Potentiation with Lithium;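 note: IP1 builds up when IMPase is blocked and the TR-FRET signal falls; nearly all actives have a fitted effect of over 50% in size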
# Settings: CHO-M1 cells, IP1 TR-FRET (IP-One), carbachol + lithium; series mostly up to 59.4 µM
# How it was run: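 Concentration–response in CHO-M1 cells, lithium-potentiated; 30 min at 37C. IP1 detected by competitive TR-FRET after 10 min lysis at RT. Hill-fitted AC50.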
# Potency is the fitted concentration of half-maximal effect.
row,SMILES,Potency
1,N#Cc1c(-c2ccc(Cl)cc2)c2c([nH]c1=S)CCCC2,inactive
2,OC[C@H]1O[C@@H](n2cnc3c(N[C@H]4CC5CCC4C5)ncnc32)[C@H](O)[C@@H]1O (stereo not given in full),inactive
3,CC1Cc2cc(/C(O)=C3\C(=O)C(=O)N(CCN4CCOCC4)C3c3ccccc3F)ccc2O1 (stereo not given),10 µM (active)
4,COc1cccc(-n2c(=S)[nH]c3c(oc4ccccc43)c2=O)c1,12.6 µM (active)
5,CC(=O)c1sc(NC(=O)c2ccc(C)cc2)nc1C,12.6 µM (active)
6,COc1ccc(-c2nc3cnc(OC)nc3n(Cc3ccc(F)cc3)c2=O)cc1,5.62 µM (active)
7,COC(=O)c1ccc(CSc2nc3ccccc3c(=O)n2-c2cccc(OC)c2)o1,inactive
8,CCCCCCCC/C=C\CCCCCCCC(=O)NCC(=O)O,inactive
9,CC(=O)c1cc(NC(=O)c2ccccc2)c(=O)oc1/C=C/N(C)C,inactive
10,CC(=O)CC(c1ccccc1)C1C(=O)Oc2ccccc2C1=O (stereo not given),inactive
11,COc1ccc(-c2nc3c(c4c2C[C@H](c2ccccc2)OC4)CN(C(=O)c2cccnc2)CC3)c(C)c1,inactive
12,C[C@@]12CCC(=O)C=C1CC[C@H]1C2[C@@H](O)C[C@]2(C)[C@@H]1CC[C@@]2(O)C(=O)COC(=O)C1CCCC1 (stereo not given in full),inactive
13,COc1ccc(CC(N)C(=O)NC2C(O)[C@H](n3cnc4c(N(C)C)ncnc43)O[C@@H]2CO)cc1 (stereo not given in full),inactive
14,Nc1nc2c(ncn2[C@@H]2O[C@H](COP(=O)(O)OP(=O)(O)OP(=O)(O)O)[C@@H](O)C2O)c(=O)[nH]1 (stereo not given in full),inactive
15,O=C1CCC[C@@H]2CC(N3CCCCC3)C[C@@H]3CCN1[C@H]23 (stereo not given in full),inactive
16,COCOc1cc(OC)ccc1C(=O)/C=C/c1ccc([N+](=O)[O-])cc1,inactive
17,COC(=O)CSc1nccc(-c2cccs2)n1,inactive
18,CCOC(=O)c1ccc(Nc2cc(C)nc3nc(C)nn23)cc1,inactive
19,CCCCC/C=C\C/C=C\CCCCCCCCCC(=O)NCC(=O)O,inactive
20,CC(=O)c1sc(NC(=O)c2cccc3ccccc23)nc1C,inactive
21,COC(=O)C(C(=O)OC)C1c2ccccc2C=C(C2CC2)N1C(=O)OC (stereo not given),inactive
22,COC(=O)CCCC1=CC2=CC(=O)C(C)(OC(=O)c3cccs3)C(=O)C2=CN1c1ccc(CO)cc1 (stereo not given),inactive
23,C=CCNC(=O)CSc1nc2sc(C)c(C)c2c(=O)[nH]1,inactive
24,COCCN1C=C2C(=O)C(C)(OC(=O)C3CCCC3)C(=O)C=C2C=C1c1ccsc1 (stereo not given),inactive
25,COc1ccc(-c2nc3c(c4c2C[C@H](c2ccccc2)OC4)CN(C(=O)C2CC2)CC3)c(C)c1,inactive

row,SMILES,Potency
1,O=C1C=C(c2ccccc2)CCC1,inactive
2,CC1(C)O[C@@H]2C[C@@H]3[C@H]4C[C@@H](F)C5=CC(=O)C=C[C@]5(C)[C@@]4(F)[C@@H](O)C[C@]3(C)[C@]2(C(=O)CO)O1,inactive
3,CCc1ccc(NC2Nc3cc(C)nn3S2)cc1 (stereo not given),inactive
4,CC(=O)c1sc(N/N=C\c2ccc(C)cc2)nc1C,inactive
5,COc1ccc(CCCOC(Cn2ccnc2)c2ccc(OC)cc2)cc1 (stereo not given),inactive
6,C/C(Nc1ccc2oc(=O)ccc2c1)=C1/C(=O)CC2[C@@H]1C2(C)C (stereo not given in full),inactive
7,COC(=O)C(C(=O)OC)[C@@H](NC=O)c1ccccc1,inactive
8,CNc1nccc(-c2ccc(Cl)cc2)c1C#N,inactive
9,COc1cccc(CC(=O)N2CCc3nc(COc4ccccc4)c4c(c3C2)CO[C@@H](C)C4)c1,inactive
10,COC(=O)CCCC1=CC2=CC(=O)C(C)(OC(=O)c3cccs3)C(=O)C2=CN1CC1CC1 (stereo not given),inactive
11,CN(C)[C@@H]1C(=O)C(C(N)=O)=C(O)[C@@]2(O)C(=O)C3=C(O)c4c(O)ccc(Cl)c4[C@@H](O)[C@H]3C[C@@H]12,3.98 µM (active)
12,CCN1C(=O)N[C@@H](CCc2ccccc2)C(C(=O)OC)=C1C,inactive
13,Cc1cc(C)n(-c2nc(SCC(=O)N3CCCC3)c3c4c(sc3n2)CCCC4)n1,inactive
14,COc1ccc(CC(=O)Nc2ccc(C(=O)NC(C)(C)C)cc2)cc1,inactive
15,O=C(CN1C(=O)c2cccc3cccc(c23)C1=O)N1CCCCC1,inactive
16,COc1ccc(-c2nc(-c3ccccc3)oc2Nc2ccc3ccccc3c2)cc1,inactive
17,CCCCCCCC1=Cc2ccc(F)cc2C(C(C(=O)OC)C(=O)OC)N1C(=O)OC (stereo not given),inactive
18,CCCCS(=O)(=O)N1C2=NC(C(=O)OC)=C(C(=O)OC)[C@@H]3N(Cc4ccccc4)c4ccccc4[C@]23C[C@H]1C(=O)OC,inactive
19,CCCCC/C=C\C[C@H](O)/C=C/C=C/C=C/[C@@H](O)CCCC(=O)O,inactive
20,O=C(CSc1nc2c(cnn2-c2ccc(F)cc2)c(=O)[nH]1)N1CCCCCC1,inactive
21,CC(C)C1=CC2=CC[C@H]3[C@](C)(C(=O)O)CCC[C@]3(C)C2CC1 (stereo not given in full),inactive
22,CC(C)c1cnc(NC(=O)Cc2ccccc2)s1,inactive
23,CCCCC/C=C\C/C=C\CCCCCCCCCC(=O)O,inactive
24,C=CCC(C)(O)c1ccco1 (stereo not given),inactive
25,C[N+](C)(CCCCCC[N+](C)(C)CCCN1C(=O)c2cccc3cccc(c23)C1=O)CCCN1C(=O)c2cccc3cccc(c23)C1=O,10 µM (active)

row,SMILES,Potency
1,COCc1cc(C)nc(SCC(=O)Nc2cccc(C)c2)c1C#N,22.4 µM (active)
2,O=C1c2cccc3cccc(c23)C(=O)N1CCCCCc1n[nH]c(=S)o1,inactive
3,Cc1nc(SCC(=O)Nc2cc(C)on2)c2c3c(sc2n1)CCCC3,10 µM (active)
4,COc1ccc(OC)c(-n2c(=S)[nH]c3cc(C(=O)N4CCCCC4)ccc3c2=O)c1,inactive
5,N#Cc1cccc(CS(=O)(=O)c2nnnn2-c2cc(C(F)(F)F)cc(C(F)(F)F)c2)c1,inactive
6,CC(Nc1oc(-c2ccccc2)nc1-c1ccccc1)c1ccccc1 (stereo not given),inactive
7,O=C(Nc1ccnc(-c2ccncc2)n1)c1cccs1,inactive
8,O=C1OCCN1C(=O)[C@H]1[C@H](c2ccc(Cl)cc2)C(c2cccc(Cl)c2)=NN1c1ccc(Br)cc1,inactive
9,N#C/C(=C(/O)COc1cccc2ccccc12)c1nc2ccccc2[nH]1,inactive
10,CCN1C(=O)N[C@@H](c2ccccc2)[C@H](C(C)=O)[C@H]1C,inactive
11,CCCCC/C=C\CC1OC1CCCCCCCC(=O)O (stereo not given),inactive
12,CC(C)(C)OC(=O)NCCCCC1=CC2=CC(=O)C(C)(OC(=O)c3cccs3)C(=O)C2=CO1 (stereo not given),inactive
13,O=C(O)COc1ccc(-c2nccc(-c3cccs3)n2)cc1,10 µM (active)
14,CCCCCCCC/C=C\CCCCCCCC(=O)OC[C@H](CO)OC(C)=O,inactive
15,CCOC(=O)c1ccc(NC2Nc3cc(C)nn3S2)cc1 (stereo not given),10 µM (active)
16,CC[C@@]12C=C(/C=C/c3ccccc3)[C@](CC)(C1)[C@H](c1ccccc1)CC2=O,inactive
17,Cc1ccc(-c2csc(SCC(=O)Nc3cc(C)on3)n2)cc1,inactive
18,CCCCC[C@H](O)/C=C/[C@@H]1[C@@H](CC(=O)CCC(=O)O)[C@@H](O)C[C@H]1O,inactive
19,COC(=O)C1=C(C(=O)OC)[C@@H]2Nc3ccccc3[C@@]23C[C@@H](C(=O)OC)N(S(=O)(=O)c2ccc([N+](=O)[O-])cc2)C3=N1,inactive
20,C=CC1(C)CC(=O)C2(O)C(C)(O1)C(OC(C)=O)C(O)C1C(C)(C)CCC(O)C12C (stereo not given),inactive
21,N#C/C(=C(/O)COC(=O)COc1ccc(Cl)cc1)c1nc2ccccc2[nH]1,inactive
22,Cc1cc2oc(=O)cc(-c3ccccc3)c2c(C)c1-c1ccc(OC(F)(F)F)cc1,inactive
23,C=CCN(CC=C)S(=O)(=O)c1ccc(C(=O)Nc2sc3c(c2C(N)=O)CCCCC3)cc1,10 µM (active)
24,Cc1sc2ncnc(Sc3nc4ccccc4s3)c2c1C,14.1 µM (active)
25,CC1=C(C/C=C(\C)CCCC(C)CCCC(C)CCCC(C)C)C(=O)c2ccccc2C1=O (stereo not given),inactive

# From PubChem BioAssay AID1457 (National Center for Advancing Translational Sciences (NCATS), 2008)
